# Reference: PubChem BioAssay (NCI)
# This is part of a sample that, as a whole, favours compounds with a hit. Of some 83,000 tested, about 20% had one in any assay.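 Assay: single dose, 48 h. Readout: percent growth (0 = no net growth; negative = cell death). Active: <10.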 Calls of active or inactive are those of the source.
# System: MOLT-4 leukemia
# Assay: NCI-60 one-dose screen, 48 h (100 = growth as untreated, 0 = no growth, -100 = all killed)
# Details: 10 µM unless noted
# Procedure: Growth inhibition of the MOLT-4 human tumor cell line is measured as a screen for anti-cancer activity. Cells are grown in 96 well plates and exposed to the test compound for 48 hours. Compounds are tested at a single concentration, which is 10^-5 M for most compounds. The reported endpoint is percent growth (GI% or GIPRCNT), where numbers from 0 - 100% represent growth inhibition, and numbers from -100% - 0 represent cell death. For example, a value of 40 represents 60% growth inhibition. A value of 0 means no net growth occurred over the course of the experiment. A value of -40 indicates 40% of cells at the beginning of the experiment died by the end of the experiment. A value of -100 means all cells are dead at the end of the experiment.
# NCI-60 Human Tumor Cell Lines Screen was performed using the standard one-dose NCI protocol, which is described in more detail at https://dtp.cancer.gov/discovery_development/nci-60/default.htm.
# Compounds with GIPRCNT values below 10 were considered active. Activity score was based on GIPRCNT using the following formula: […]
# Score is 0 for GIPRCNT values of 100 or above, 50 for GIPRCNT values of 0, and 100 for GIPRCNT values of -100.
row,SMILES,growth
1,O=C(O)CN1C(=O)CCC1=O,114% (inactive)
2,COc1cc(N2C(=O)c3nccnc3C2=O)cc(OC)c1OC,94.5% (inactive)
3,COCN1CCC2N(COC)CCC3N(COC)CCC1N23 (stereo not given),111% (inactive)
4,O=Cc1c[nH]c2ccc(-c3csc4ccccc34)cc12,15.7% (inactive)
5,COc1ccccc1CNCCCN1C(=O)c2ccc3c4c(ccc(c24)C1=O)C(=O)N(CCCNCCCCN)C3=O,0.762% (active)
6,COc1ccc(N=C(c2ccccc2)C2C(=O)c3ccccc3C2=O)cc1,49.2% (inactive)
7,COc1ccc(/C=C/c2c(C(=O)/C=C/c3cccs3)c(C)nc3ccccc23)cc1,60.1% (inactive)
8,N#Cc1nc2c(S(=O)(=O)c3ccc(Cl)cc3)c(N)n(Nc3cccc(Cl)c3)c2nc1C#N,49.5% (inactive)
9,CCCCc1ccc(Nc2ccc(Nc3ccc(CCCC)cc3S(=O)(=O)O)c3c2C(=O)c2ccccc2C3=O)c(S(=O)(=O)O)c1,96.8% (inactive)
10,COc1ccc(-c2csc(C3=C(O)CN(C(C)C)C3=N)n2)cc1OC,87.2% (inactive)
11,Clc1cccc(Cl)c1C(Nc1nc2ccccc2s1)Nc1nc2ccccc2s1,89.5% (inactive)
12,CCOC(=O)C/C(C)=N\NC(=O)c1ccncc1,93.9% (inactive)
13,Cc1ccccc1NC(=O)N/C(N)=N/c1nc(C)c(C)s1,30.1% (inactive)
14,COc1cc(/C=C/C(=O)c2ccc(Nc3nc(Nc4ccc(F)cc4)nc(Nc4ccc(Cl)cc4)n3)cc2)cc(OC)c1OC,0.996% (active)
15,C[C@]12CC[C@@H]3c4cc(OC(F)F)c(O)cc4CC[C@H]3[C@@H]1CC[C@@H]2OS(N)(=O)=O,25.3% (inactive)
16,CC(C)(C)OC(=O)Nc1ccc2c(c1)C(NC(=O)Nc1cccc(C#N)c1)CC(C)(C)O2 (stereo not given),17.1% (inactive)
17,c1ccc(Nc2nc(-c3ccccn3)cs2)nc1,14.2% (inactive)
18,O=C1/C(=C2/C=Nc3ccccc32)N(O)c2ccccc21,48.4% (inactive)
19,Fc1cnc(NC2CC2)nc1-c1cnc2ccc(N3CCOCC3)cn12,2.32% (active)
20,COc1cc(/C=N/Nc2ncc(-c3cc4cc5c(cc4o3)OCO5)s2)cc(OC)c1OC,18.6% (inactive)

row,SMILES,growth
1,CC1=NOC(=O)/C1=C\c1ccc(O)cc1,102% (inactive)
2,CC1(c2ccccc2)NC(=O)N(NC(=O)CSc2nc(-c3cccs3)nc3ccccc23)C1=O (stereo not given),73.5% (inactive)
3,Oc1c(CN2CCCC2)cc(COCc2ccc(Br)cc2)c2cccnc12,-8.18% (active)
4,COc1ccc(C2=Nc3c(N)ncnc3NC(c3ccc4c(c3)OCO4)C2)cc1 (stereo not given),105% (inactive)
5,COc1c(CCC[P+](c2ccccc2)(c2ccccc2)c2ccccc2)cc2c(c1OC)OCO2,33.3% (inactive)
6,COc1ccc(-c2nc(SCCC(C)C)nc(N/N=C\c3cccc([N+](=O)[O-])c3)c2C#N)cc1,73.1% (inactive)
7,O=C(COc1ccc(/C=C2\Oc3ccccc3C2=O)cc1)Nc1nc2c(s1)CCCC2,-64.3% (active)
8,N/C(=N/N=C/c1ccccc1)N/N=C\c1ccccc1,30.4% (inactive)
9,O=[N+]([O-])c1ccc(N2c3ccncc3Sc3ccncc32)cc1,104% (inactive)
10,Cn1cc2c(c1)-c1nc(Nc3ccccc3)ncc1CC2,44.6% (inactive)
11,N#Cc1c(-c2ccccc2)cc(-c2ccc(Nc3nc(Nc4ccc(F)cc4)nc(Nc4ccc(F)cc4)n3)cc2)nc1N,17.3% (inactive)
12,NS(=O)(=O)c1cnccc1Oc1cccc2cccnc12,93% (inactive)
13,S=C(c1ccc2c(c1)OCO2)N1CCN(c2ccccc2Cl)CC1,95.8% (inactive)
14,Cc1ccc(/C=C2\C(=O)N(C)c3ccc(S(=O)(=O)Nc4ccc(C(C)(C)C)cc4)cc32)s1,78.2% (inactive)
15,CCc1ccccc1NC(=O)/C(C#N)=C/c1ccc(OC)cc1,87.3% (inactive)
16,COc1cccc(-c2nc3sccn3c2/C=C/C(=O)c2ccc(C(F)(F)F)cc2)c1,48.5% (inactive)
17,Nc1nc(N)c2c(n1)NC(c1ccccc1)C1CCc3ccccc3C1=N2 (stereo not given),15.1% (inactive)
18,CCC1(C2CCCC2)NC(=O)NC1=O (stereo not given),110% (inactive)
19,COc1ccc(S(=O)(=O)NCCNc2nccc(-c3c(-c4cccc(F)c4)nc4sccn34)n2)cc1,33.9% (inactive)
20,CC(=O)N1N=C(c2ccc(Nc3nc(Nc4ccc(F)cc4)nc(Nc4ccc(F)cc4)n3)cc2)CC1c1cccc([N+](=O)[O-])c1 (stereo not given),8.35% (active)
